Reference: PubChem BioAssay (Tox21)
Inconclusive results are not listed. Activity calls are given as the source filed them. Unless noted, the call rests on the fitted dose curve; in most records, active means well fitted curve in the direction sought with a large enough effect in the repeat runs; inconclusive means weak or mixed curves; inactive means no such curve, though single readings can be large; an effect the other way counts as inactive or inconclusive.

Tests used:
[1] = molecular target: Retinoic acid receptor RXR-alpha (Homo sapiens) (UniProt P19793); assay: qHTS assay to identify small molecule agonists of the RXR signaling pathway (AID 1159527; calls by dose curve; further: nearly all actives have a fitted effect of over 35% in size)
Sequence of Retinoic acid receptor RXR-alpha (Homo sapiens) (P19793 whole entry, looked up): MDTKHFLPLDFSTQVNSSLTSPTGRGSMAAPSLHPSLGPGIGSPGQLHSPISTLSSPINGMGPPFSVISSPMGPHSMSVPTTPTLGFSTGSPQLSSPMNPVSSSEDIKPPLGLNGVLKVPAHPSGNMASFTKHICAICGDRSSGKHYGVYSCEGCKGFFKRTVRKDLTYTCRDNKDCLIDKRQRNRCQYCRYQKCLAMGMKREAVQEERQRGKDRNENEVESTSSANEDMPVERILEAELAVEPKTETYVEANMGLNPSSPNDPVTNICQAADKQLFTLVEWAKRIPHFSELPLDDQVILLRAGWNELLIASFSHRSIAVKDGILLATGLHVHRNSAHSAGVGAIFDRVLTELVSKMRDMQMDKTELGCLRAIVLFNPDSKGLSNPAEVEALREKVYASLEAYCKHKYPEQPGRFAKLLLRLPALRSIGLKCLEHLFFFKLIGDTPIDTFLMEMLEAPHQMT
In short: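 GeneBLAzer RXR-alpha-UAS-bla HEK 293T cells in 2% charcoal-stripped FBS medium were exposed to compounds for 16 hr at 37 C in agonist mode. Beta-lactamase reporter read as 460/530 nm FRET ratio after 2 hr substrate loading.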

[2] = qHTS assay to identify small molecule agonists of the RXR signaling pathway - cell viability counter screen (AID 1159529); further: series mostly up to about 77 µM; nearly all actives have a fitted effect of over 50% in size
In short: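 RXR-alpha-UAS-bla HEK 293T cells in medium with 2% charcoal-stripped FBS were pre-incubated 5 hr, then compound-treated 16 hr at 37 C. Viability was read by CellTiter-Glo luminescence in the same wells as the beta-lactamase assay, with tetraoctyl ammonium bromide as positive control.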

[3] = qHTS assay to identify small molecule antagonists of the retinoid acid receptor (RAR) signaling pathway - cell viability counter screen (AID 1159551); further: nearly all actives have a fitted effect of over 35% in size
In short: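 Retinol-stimulated (1 uM final) C3RL4 cells, compound 6 h, 37 C; readout CellTiter-Glo luminescence (ATP) after 30 min RT incubation.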

[4] = qHTS assay to identify small molecule antagonists of the retinoic acid receptor (RAR) signaling pathway (AID 1159552; further: nearly all actives have a fitted effect of over 50% in size)
In short: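 Retinol signaling pathway inhibitors screened in C3RL4 RARE-luciferase reporter cells seeded overnight at 37 C, then compounds added with 1 uM (final) retinol as pathway substrate. After 6 hr at 37 C, luciferase luminescence read after 30 min at room temperature.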

[5] = qHTS assay to identify small molecule agonists of the retinoic acid receptor (RAR) signaling pathway (AID 1159553); further: potency means the concentration at half of the fitted maximal effect
In short: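 Reporter readout comes from luciferase under RARE control in C3RL4 cells; compound exposure lasts 6 hr at 37 C in 5% CO2, and luminescence is recorded following a 30 min room-temperature incubation with reagent.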

[6] = qHTS assay to identify small molecule antagonists of the estrogen related receptor (ERR) signaling pathway from Tox21 library - cell viability counter screen (AID 1224834); further: nearly all actives have a fitted effect of over 30% in size
In short: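 After 17.5 h of compound exposure at 37 C, ERR cells are incubated with CellTiter-Fluor for 30 min and fluorescence intensity serves as the viability measure.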

[7] = molecular target: Luciferin 4-monooxygenase (Photinus pyralis) (UniProt P08659); assay: qHTS assay to identify small molecule inhibitors of firefly luciferase (AID 1224835); further: series mostly up to about 120 µM; nearly all actives have a fitted effect of over 25% in size
Sequence of Luciferin 4-monooxygenase (Photinus pyralis) (P08659 whole entry, looked up): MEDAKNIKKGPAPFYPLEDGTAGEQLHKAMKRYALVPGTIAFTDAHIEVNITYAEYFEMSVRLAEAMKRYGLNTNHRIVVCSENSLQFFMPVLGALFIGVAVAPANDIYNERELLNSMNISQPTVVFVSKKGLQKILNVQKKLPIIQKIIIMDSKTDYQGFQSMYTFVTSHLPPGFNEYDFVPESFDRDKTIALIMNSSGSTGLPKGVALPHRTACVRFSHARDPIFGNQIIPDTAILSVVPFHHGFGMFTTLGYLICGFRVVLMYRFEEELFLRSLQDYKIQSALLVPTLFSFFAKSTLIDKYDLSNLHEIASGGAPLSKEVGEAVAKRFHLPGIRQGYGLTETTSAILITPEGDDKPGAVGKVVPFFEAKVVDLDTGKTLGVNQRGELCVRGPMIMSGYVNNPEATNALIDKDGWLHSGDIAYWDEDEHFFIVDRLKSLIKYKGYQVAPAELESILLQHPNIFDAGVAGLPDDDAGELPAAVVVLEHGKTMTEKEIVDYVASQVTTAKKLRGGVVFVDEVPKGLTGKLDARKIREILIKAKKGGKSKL
In short: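 Quantitative HTS format; KM concentrations of both substrates. Purified P. pyralis FLuc activity quantified from luminescence images.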

[8] = qHTS assay to identify small molecule agonists of the constitutive androstane receptor (CAR) signaling pathway - cell viability counter screen (AID 1224836); further: series mostly up to about 92 µM; nearly all actives have a fitted effect of over 45% in size
In short: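 HepG2 cells stably carrying hCAR and a CYP2B6-2.2kb reporter; 15-concentration compounds plus PK11195 (final 0.75 uM), 23 hr at 37 C/5% CO2. Viability read by CellTiter-Fluor fluorescence.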

[9] = qHTS assay to identify small molecule antagonists of the constitutive androstane receptor (CAR) signaling pathway - cell viability counter screen (AID 1224837); further: series mostly up to about 92 µM; nearly all actives have a fitted effect of over 45% in size
In short: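 Counter screen run in HepG2-CYP2B6-hCAR cells: 4 hr settle, compound titration (15 concentrations) with 50 nM CITCO, 23 hr at 37 C/5% CO2, CellTiter-Fluor fluorescence.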

[10] = molecular target: Nuclear receptor subfamily 1 group I member 3 (Homo sapiens) (UniProt Q14994); assay: qHTS assay to identify small molecule antagonists of the constitutive androstane receptor (CAR) signaling pathway (AID 1224838);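 further: HepG2 cells stably expressing hCAR with CYP2B6 luciferase reporter stimulated by CITCO; nearly all actives have a fitted effect of over 40% in size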
Sequence of Nuclear receptor subfamily 1 group I member 3 (Homo sapiens) (Q14994 whole entry, looked up): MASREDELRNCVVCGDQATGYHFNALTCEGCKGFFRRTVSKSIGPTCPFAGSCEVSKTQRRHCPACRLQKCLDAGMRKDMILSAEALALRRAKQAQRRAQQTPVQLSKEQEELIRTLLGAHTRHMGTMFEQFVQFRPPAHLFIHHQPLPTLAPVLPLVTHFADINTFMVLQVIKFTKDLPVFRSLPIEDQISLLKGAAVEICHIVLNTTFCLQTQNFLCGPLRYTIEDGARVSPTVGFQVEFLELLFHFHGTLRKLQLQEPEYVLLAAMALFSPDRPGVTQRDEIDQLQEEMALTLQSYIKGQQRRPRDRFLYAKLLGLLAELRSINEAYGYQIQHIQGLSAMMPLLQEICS
In short: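 Cell line: HepG2 double-stable for hCAR and CYP2B6-2.2kb reporter. Agonist: CITCO, 50 nM final. Compounds: 15 concentrations, 24 h, 37 C. Detection: ONE-Glo luminescence.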

[11] = molecular target: Nuclear receptor subfamily 1 group I member 3 (Homo sapiens) (UniProt Q14994); assay: qHTS assay to identify small molecule agonists of the constitutive androstane receptor (CAR) signaling pathway (AID 1224839); further: nearly all actives have a fitted effect of over 15% in size; further: potency means the concentration at half of the fitted maximal effect;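 on activation: HepG2 cells stably carrying human CAR and a CYP2B6 luciferase reporter; series mostly up to about 92 µM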
In short: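 HepG2 cells stably co-transfected with hCAR and a CYP2B6-2.2kb luciferase reporter; compounds at 15 concentrations with 0.75 uM PK11195 present. After 24 hr at 37 C, luciferase read by ONE-Glo luminescence.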

[12] = qHTS assay to identify small molecule antagonists of the estrogen related receptor signaling pathway with the pleiotropic PPARgamma coactivator (PGC) from Tox21 10K library - cell viability counter screen (AID 1224840; active means well fitted cell-killing curve with a large enough effect in the repeat runs, not every such curve was filed as active; further: nearly all actives have a fitted effect of over 40% in size)
In short: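 Following seeding of 2,000 PGC/ERR cells/well and 6 hours' incubation, test compounds were delivered in DMSO. The plates then sat 17.5 hours at 37 C before a fluorogenic live-cell protease reagent (CellTiter-Fluor) was read after 30 min.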

[13] = qHTS assay to identify small molecule antagonists of the estrogen related receptor signaling pathway with the pleiotropic PPARgamma coactivator (PGC) from Tox21 10K library (AID 1224841; call rule not given here; further: series mostly up to about 92 µM; actives are mostly falling curves and most rising ones were filed inactive; nearly all actives have a fitted effect of over 50% in size)
In short: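 qHTS antagonist format: PGC/ERR cells, 2k/well, compound in DMSO by pin transfer after 6 h attachment, 18 h treatment at 37 C, One-Glo luminescence read at 30 min.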

[14] = qHTS assay to identify small molecule agonists of the estrogen related receptor signaling pathway with the pleiotropic PPARgamma coactivator (PGC) from Tox21 10K library (AID 1224842); further: nearly all actives have a fitted effect of over 15% in size
In short: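 PGC/ERR reporter cells (NTP line) were seeded 2,000 per well, rested 6 h at 37 C/5% CO2, then pin-dosed with compounds in DMSO for 18 h at 37 C; luciferase read by One-Glo luminescence after 30 min at room temperature.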
On the % scale 0 is the no-effect control and ±100 the full control effect.

CC(=O)OCCC1CCCCC1
inactive: Potency [1] | Potency [2] | Potency [3] | Potency [4] | Potency [5] | Potency [6] | Potency [7] | Potency [8] | Potency [9] | Potency [10] | Potency [11] | Potency [12]

O=C(O)CCC(=O)OC[C@@H](NC(=O)C(Cl)Cl)[C@H](O)c1ccc([N+](=O)[O-])cc1
inactive: Potency [1] | Potency [2] | Potency [3] | Potency [4] | Potency [5] | Potency [6] | Potency [7] | Potency [8] | Potency [9] | Potency [10] | Potency [11] | Potency [12]

COC(=O)c1sccc1S(N)(=O)=O
inactive: Potency [1] | Potency [2] | Potency [3] | Potency [4] | Potency [5] | Potency [6] | Potency [7] | Potency [8] | Potency [9] | Potency [10] | Potency [11] | Potency [12] | Potency [13] | Potency [14]

COC(CC(C)CCCC(C)(C)O)OC (centres undefined)
inactive: Potency [1] | Potency [2] | Potency [3] | Potency [4] | Potency [5] | Potency [6] | Potency [7] | Potency [8] | Potency [9] | Potency [10] | Potency [11] | Potency [12]

CCOC(=O)c1c(N)sc2c1CCN(Cc1ccccc1)C2
inactive: Potency [1] | Potency [2] | Potency [3] | Potency [4] | Potency [5] | Potency [6] | Potency [7] | Potency [8] | Potency [9] | Potency [10] | Potency [11] | Potency [12]

CCc1ccc(C)cc1
inactive: Potency [1] | Potency [2] | Potency [3] | Potency [4] | Potency [5] | Potency [6] | Potency [7] | Potency [8] | Potency [9] | Potency [11] | Potency [12]

CCC(Cl)CC(Cl)C(Cl)C(Cl)C(Cl)C(C)Cl (centres undefined)
inactive: activation [1] -0.0074% [at 15.8 µM] | activity change, negative = cytotoxicity [2] -9.76% [at 15.8 µM] | activity change, negative = cytotoxicity [3] 0.117% [at 19 µM] | activity, negative = inhibition [4] 84.9% [at 19 µM] | viability change, negative = cytotoxic [6] -2.15% [at 19 µM] | activity change, negative = inhibition [7] -6.92% [at 23.6 µM] | viability change, negative = cytotoxic [8] -5.9% [at 19 µM] | activity change, negative = cytotoxicity [9] -3.5% [at 19 µM] | activity, negative = inhibition [10] 94.1% [at 19 µM] | viability change, negative = cytotoxic [12] -3.01% [at 19 µM]
active: Potency [5] 133 nM | Potency [11] 2650 nM

Nc1ccc(F)cc1
inactive: Potency [1] | Potency [2] | Potency [3] | Potency [4] | Potency [5] | Potency [6] | Potency [7] | Potency [8] | Potency [9] | Potency [11] | Potency [12] | Potency [13] | Potency [14]

CSCC[C@H](NC(=O)[C@H](Cc1c[nH]c2ccccc12)NC(=O)CCNC(=O)OC(C)(C)C)C(=O)N[C@@H](CC(=O)O)C(=O)N[C@@H](Cc1ccccc1)C(N)=O
inactive: Potency [1] | Potency [2] | Potency [3] | Potency [4] | Potency [5] | Potency [6] | Potency [7] | Potency [8] | Potency [9] | Potency [10] | Potency [11] | Potency [12]

CC1C(C)(C)C2=C(C(=O)CCC2)C1(C)C (centres undefined)
inactive: Potency [1] | Potency [2] | Potency [3] | Potency [4] | Potency [5] | Potency [6] | Potency [7] | Potency [8] | Potency [9] | Potency [10] | Potency [11] | Potency [12] | Potency [13] | Potency [14]
